In all, about 33,000 sequences were measured (“E-score (-0.5 to 0.5)”: median about -0.035, highest 2% from about 0.34 on). Only a selection was taken, and the highest values are over-represented in it overall.

For the experiment, the target named is T1, Mot3 (UniProt P54785).
T1 sequence: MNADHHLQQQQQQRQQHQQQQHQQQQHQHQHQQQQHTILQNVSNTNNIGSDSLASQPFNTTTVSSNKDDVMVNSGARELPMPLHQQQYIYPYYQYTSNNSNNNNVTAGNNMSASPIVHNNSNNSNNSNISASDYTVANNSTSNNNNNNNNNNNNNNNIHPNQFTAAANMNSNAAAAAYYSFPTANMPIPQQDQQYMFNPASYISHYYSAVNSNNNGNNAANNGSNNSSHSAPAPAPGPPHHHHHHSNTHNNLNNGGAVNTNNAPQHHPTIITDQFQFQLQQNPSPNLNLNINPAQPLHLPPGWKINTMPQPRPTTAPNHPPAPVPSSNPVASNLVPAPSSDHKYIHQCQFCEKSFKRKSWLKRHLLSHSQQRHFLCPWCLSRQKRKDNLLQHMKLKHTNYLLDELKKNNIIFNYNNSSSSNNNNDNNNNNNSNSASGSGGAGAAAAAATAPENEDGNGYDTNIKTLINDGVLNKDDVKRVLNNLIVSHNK
Kind of experiment: PBM E-score (8-mer binding enrichment) (E-score (-0.5 to 0.5)); higher = stronger / more preferred TF binding. The note with it: protein concentration: 200 nM; construct: GST-full length. As for the experimental part:
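Universal 'all 10-mer' protein binding microarrays (Agilent AMADID 015681) probed with GST-tagged S. cerevisiae TFs (full-length or DBD) made by in vitro transcription/translation (PURExpress), about 100-200 nM. Bound TF was detected with fluorescent anti-GST. Each ungapped 8-mer (which stands for itself and its reverse complement) is scored by the PBM enrichment score (E-score), a modified Wilcoxon-Mann-Whitney statistic from -0.5 to +0.5, computed with the Universal PBM Analysis Suite. Scale: above 0.35 generally sequence-specific binding.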
ACATGTCT: the “PBM E-score” value was 0.235.

As to AAGGCAAA, the “PBM E-score” value is 0.479.

Consider ACGTAATA, for which the “PBM E-score” value amounted to 0.35.

For the sequence CGATTTGC, the “PBM E-score” value is -0.216.

Turning to ACGTACAT, the “PBM E-score” value was 0.286.

Regarding AGGCATCA, the “PBM E-score” value was found to be 0.409.

In the case of AATTGCCC, the “PBM E-score” value is 0.0147.

Consider AGGCACTG, for which the “PBM E-score” value amounted to 0.483.

For AAGCGACG, the “PBM E-score” value turned out to be -0.15.

As for CGGAATAG, the “PBM E-score” value was -0.201.

Take ATCAGATC: the “PBM E-score” value is -0.196.

For TCAAGGGA, the “PBM E-score” value worked out at -0.213.

As for GCCAAAGA, the “PBM E-score” value was found to be -0.0826.

As to ACTAGGCC, the “PBM E-score” value was -0.141.

For the sequence AGGAGTGC, the “PBM E-score” value was -0.146.

For the sequence AACAGGAA, the “PBM E-score” value was 0.416.

For the sequence CTCGATAC, the “PBM E-score” value stood at 0.24.

As to CGGTTTAC, the “PBM E-score” value amounted to 0.134.

Turning to GGGGGGAA, the “PBM E-score” value was -0.375.

Take AAGGCGCG: the “PBM E-score” value came to 0.252.

Take AGGAAAGA: the “PBM E-score” value amounted to 0.282.

For CCACAAGG, the “PBM E-score” value is 0.094.

As for TCAGACCA, the “PBM E-score” value is -0.201.

On to CATAGGCA, for which the “PBM E-score” value was determined as 0.476.

As for CAAAGAAC, the “PBM E-score” value is 0.197.

For the sequence GGTGGGCA, the “PBM E-score” value was determined as 0.0151.

As for ACACAGGG, the “PBM E-score” value is 0.213.

Turning to TAGGCAAA, the “PBM E-score” value worked out at 0.48.

With GCCGTGTA, the “PBM E-score” value worked out at 0.349.

With CGGCCGGA, the “PBM E-score” value was determined as -0.264.

For AATTACAA, the “PBM E-score” value came to 0.362.

With GACTCCTA, the “PBM E-score” value was -0.00028.

ACGCAAGG: the “PBM E-score” value was 0.153.

With GAGGGAAA, the “PBM E-score” value was found to be -0.199.

Take CCAGGCAC: the “PBM E-score” value was 0.487.

CACGGTCA: the “PBM E-score” value is 0.212.

With ATTTCCAG, the “PBM E-score” value is 0.0581.

For the sequence CAAGTAGG, the “PBM E-score” value turned out to be 0.105.

On to CCCTAGTC, for which the “PBM E-score” value is -0.163.

With AGATGTAT, the “PBM E-score” value worked out at 0.133.

On to CAGAAAAG, for which the “PBM E-score” value came out at -0.0566.

As to GCTACTCA, the “PBM E-score” value was -0.175.

GCGTGTCA: the “PBM E-score” value is 0.305.

As for TTAGCTAA, the “PBM E-score” value turned out to be -0.0988.

For GTGCCCAA, the “PBM E-score” value was determined as 0.392.

AGGAAAAT: the “PBM E-score” value worked out at 0.416.

Turning to CGTAGGAG, the “PBM E-score” value is -0.0892.

On to ATGCTGCG, for which the “PBM E-score” value is -0.101.

In the case of ATACACGA, the “PBM E-score” value came out at 0.352.

Turning to AACCTGCA, the “PBM E-score” value was 0.0857.

With CTTTCCTC, the “PBM E-score” value is 0.0989.

As to ATCATGTC, the “PBM E-score” value was 0.245.

Consider CGCGTAAG, for which the “PBM E-score” value stood at 0.299.

For ACAACTAG, the “PBM E-score” value amounted to -0.0235.

In the case of AAGGTATT, the “PBM E-score” value is 0.16.

Turning to AAGTAAAG, the “PBM E-score” value is 0.131.

For AAGACGCA, the “PBM E-score” value is -0.0452.

With CGTGCCCA, the “PBM E-score” value came to 0.355.

As to GACAGGCC, the “PBM E-score” value came out at -0.139.

AGGGGTGG: the “PBM E-score” value is -0.248.

As for AGGTTGAG, the “PBM E-score” value is 0.0336.

Take ACATCGGG: the “PBM E-score” value was -0.13.

As for GACATGAA, the “PBM E-score” value turned out to be 0.274.

With GGGCACCA, the “PBM E-score” value is 0.171.

On to ACACGTGA, for which the “PBM E-score” value is 0.273.

Regarding AGCCTAAA, the “PBM E-score” value was 0.178.

In the case of GTGAAGTA, the “PBM E-score” value is 0.0411.

On to CGATGGGA, for which the “PBM E-score” value was -0.272.

With ATGCCTTC, the “PBM E-score” value came out at 0.36.

In the case of CGGCAATA, the “PBM E-score” value was 0.0917.

Regarding AAGTTCCG, the “PBM E-score” value is 0.0427.

As for GATTACTA, the “PBM E-score” value was 0.122.

Take ATCTAAAG: the “PBM E-score” value was 0.136.

With AACACGAG, the “PBM E-score” value was 0.288.

ATTTTCAA: the “PBM E-score” value came out at 0.12.

Consider GGTAGAGA, for which the “PBM E-score” value is -0.198.

As for TAGGCTCA, the “PBM E-score” value was 0.109.

As for TGTGTTAA, the “PBM E-score” value is 0.401.

In the case of CTTGCCTC, the “PBM E-score” value came out at 0.425.

As to ACGGTGCC, the “PBM E-score” value came out at 0.343.

Regarding ATGTTTAG, the “PBM E-score” value stood at 0.279.

Regarding AACACAGC, the “PBM E-score” value is 0.268.

With ATGCTATG, the “PBM E-score” value is 0.19.

For the sequence ATCAATAA, the “PBM E-score” value was 0.0626.

For CTTAACAC, the “PBM E-score” value is 0.333.

With CTGCAGTC, the “PBM E-score” value was found to be -0.106.

For the sequence CAACATGA, the “PBM E-score” value was determined as 0.352.

On to ACATGCGC, for which the “PBM E-score” value amounted to 0.251.

With TCAGGAGA, the “PBM E-score” value was -0.0813.

On to ATAGGAAG, for which the “PBM E-score” value was found to be -0.0193.

Take AAGGAAAT: the “PBM E-score” value amounted to 0.426.

Consider GAACTCGC, for which the “PBM E-score” value is -0.0603.

For the sequence AGCACCGG, the “PBM E-score” value was -0.32.

Take CCATCTGC: the “PBM E-score” value amounted to -0.272.

The values above are taken from the supplement of paper PMC3334620.
